Measurements as given in PubChem BioAssay AID2546 (National Center for Advancing Translational Sciences (NCATS), 2010).
Where “and” joins values, the source holds several entries; their conditions need not be identical. Equal values may be shown once. Among all 310,000 compounds or so, about 11,000 (3.5%) were called active. Roughly 8% stayed inconclusive and do not appear here. Shown is part of a subset that was picked to be rich in actives. Unmarked numbers belong to inactive results. The call rests on the fitted dose curve; in most records, active means well fitted inhibition curve with a large enough effect; inconclusive means small, poorly fitted or top-dose-only effect, or effect the other way; inactive means flat fitted curve, though single readings scatter.

assay: VP16 counterscreen qHTS for inhibitors of ROR gamma transcriptional activity; conditions: Drosophila S2 Gal4-VP16 UAS-luciferase, luminescence, 20 h; series mostly up to 53.6 µM; activity, negative = inhibition: at the top concentration;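 further: Gal4-VP16 expression switched on by copper sulfate through the metallothionein promoter; nearly all actives have a fitted effect of over 50% in size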
On the % scale 0 is the no-effect control and ±100 the full control effect; potency means the concentration at half of the fitted maximal effect.

| SMILES | activity, negative = inhibition | Potency |
| --- | --- | --- |
| COc1ccc(-c2nc(SCC(=O)N3CCCC3)n[nH]2)cc1 | 0.997% | – |
| COc1cc(NS(=O)(=O)c2ccc(NC(C)=O)cc2)cc(OC)c1 | – | 20 µM (active) |
| CN(c1cccc(NC(=O)c2ccc(CN3CCc4ccccc4C3)cc2)c1)S(C)(=O)=O | -3.37% | – |
| Cc1ccc(-c2cc(C(F)(F)F)n3ncc(C(=O)N4CCCCC4c4cccnc4)c3n2)cc1 (stereo not drawn) | -3.74% | – |
| Nc1c(C(=O)NCc2ccccc2)nnn1Cc1cccc(Cl)c1 | 7.37% | – |
| CN(Cc1cccnc1)C(=O)c1cc(COc2ccc3ncccc3c2)on1 | – | 2.82 µM (active) |
| CN(C)c1ccc(/C=C2\NC(=S)N(Cc3ccccc3)C2=O)cc1 | – | 11.2 µM (active) |
| COc1ccccc1NC(=O)N1CCCC1C(=O)NCc1cccs1 (stereo not drawn) | -4.32% | – |
| O=C1C2C(c3ccccc3)CC=CC2C(c2ccoc2)N1Cc1ccccc1 (stereo not drawn) | -2.18% | – |
| O=C1/C(=C\c2ccsc2)NC(=S)N1c1ccccc1 | – | 22.4 µM (active) |
| COc1ccc(NC(=S)NCCN2CCC(C)CC2)cc1 | -17.1% | – |
| CC(Oc1ccccc1[N+](=O)[O-])C(=O)N/N=C/c1ccoc1 (stereo not drawn) | -9.18% | – |
| CCOC(=O)N1CCN(Cc2nc(N)nc(Nc3ccc(C)cc3)n2)CC1 | 15.3% | – |
| Cc1ccc(-n2c(C)nnc2SCC(=O)NC2CC2)cc1 | 1.94% | – |
| Cc1c(C(=O)N2CCCc3ccccc32)oc2ccccc12 | -1.3% | – |
| Oc1ccc(-c2cccc(-c3ccc(O)cc3)c2)cc1 | 0.535% | – |
| Oc1ccccc1CN1CCN(C(c2ccccc2)c2ccccc2)CC1 | 15.7% | – |
| O=C(COc1ccc(Br)cc1F)NC1CCN(Cc2ccccc2)CC1 | 2.7% | – |
| COc1ccc(S(=O)(=O)N2CCSCC2)cc1 | 10.7% | – |
| Cn1nccc1C(=O)NC1CCCc2c1cnn2-c1ccc(F)cc1F (stereo not drawn) | – | 0.891 µM (active) |
| CCCCNC(=O)c1cn(CC)c2cc(N3CCN(C(=O)c4ccco4)CC3)c(F)cc2c1=O | 2.5% | – |
| CN(c1ccccc1)S(=O)(=O)c1cc(C(=O)OCC(=O)N2CCN(C(=O)c3ccco3)CC2)ccc1Cl | 7.37% | – |
| COC(=O)c1cccc(N(C(=O)CNC(=O)c2cccs2)C(C(=O)NCC2CCCO2)c2ccc(OC)c(OC)c2)c1 (stereo not drawn) | -2.8% | – |
| COc1ccccc1NC(=O)CSc1nc2sc3c(c2c(=O)n1-c1ccccc1)CCN(C)C3 | 2.43% | – |
| Cc1sc2ncn(CC(=O)NCCCC(=O)N(C)Cc3ccccc3)c(=O)c2c1C | 13.7% | – |
| COc1ccc(Nc2ncnc3sc(C)cc23)cc1 | -8.4% | – |
| Cc1ccc(OCc2n[nH]c(=S)n2-c2ccc(C)cc2)cc1 | -10.9% | – |

| SMILES | activity, negative = inhibition | Potency |
| --- | --- | --- |
| CN(c1ccc2nc3ccccc3c(=O)n2n1)C1CCCCC1 | – | 1.12 µM (active) |
| CCc1nnc(NS(=O)(=O)c2ccc(N=Cc3c(C)[nH]n(-c4ccc(C)cc4)c3=O)cc2)s1 | 0.41% | – |
| COc1cc(C)c(C)cc1S(=O)(=O)N1CCCc2ccccc21 | -8.46% | – |
| C=CCSc1nnc(N2C(=O)C(O)=C(C(=O)c3ccco3)C2c2ccc(F)cc2)s1 (stereo not drawn) | 0.533% | – |
| Cc1ccccc1NC(=S)NC(=O)Cc1ccc(Cl)cc1 | – | 7.08 µM (active) |
| CSCC[C@H](NC(=O)N1CCn2c1nc1ccccc12)C(=O)NC1CCCCC1 | 0.703% | – |
| COc1ccc(-c2c(C)cc3oc(=O)cc(-c4ccccc4)c3c2C)cc1OC | 2.38% | – |
| CSc1nnc(C2CCCN(CC(=O)Nc3ccccc3N3CCOCC3)C2)n1C(C)C (stereo not drawn) | -3.38% | – |
| CC1CCCN(S(=O)(=O)c2ccc(-c3ccc(=O)[nH]n3)o2)C1 (stereo not drawn) | -0.807% | – |
| Cc1c(Cl)cccc1NC(=O)NCc1ccc(C)n1C | 6.08% | – |
| CC(C)Oc1ccc(Cc2n[nH]c(=S)n2Cc2ccccc2)cc1Cl | -9.9% | – |
| O=[N+]([O-])c1ccccc1S(=O)(=O)Nc1cccc2cccnc12 | – | 1.41 µM (active) and 1 µM (active) |
| Cc1ccc(Oc2nc(-c3ccccn3)nc3ccccc23)cc1 | – | 3.16 µM (active) |
| Cn1cccc1-c1nc2ccccc2n1C | -16.5% [at 10 µM] | – |
| O=S(=O)(NC1CCCCC1N1CCCCC1)c1ccc(Cl)cc1 (stereo not drawn) | -10.5% | – |
| COc1ccccc1N1CCN(C(=O)CCS(=O)(=O)c2ccc3c(c2)NC(=O)C(C)S3)CC1 (stereo not drawn) | -26.4% | – |
| O=C(Nc1ccccc1)c1ccco1 | 6.47% | – |
| Cn1cc(/C=C/c2nc3ccccc3c(=O)n2-c2cccc([N+](=O)[O-])c2)c2ccccc21 | -2.78% | – |
| COc1cc(/C(=C/c2ccccc2)c2ccccc2)c2c(c1)oc1ccccc12 | 18.4% | – |
| COc1nnc(-c2ccc(C)c(S(=O)(=O)N(C)C)c2)c2ccccc12 | -12% | – |
| O=C(Nc1cccc([N+](=O)[O-])c1)Nc1ccc(Cl)cn1 | -8.42% | – |
| CCc1ccc(OCC(=O)N(Cc2ccccc2)C2CCS(=O)(=O)C2)cc1 (stereo not drawn) | -3.11% | – |
| Cc1cc(=O)oc2c3c(cc(OCC(=O)NCc4ccccn4)c12)OC(C)(C)CC3 | -3.85% | – |
| O=C(CN1CCOC1=O)N1CCCC(Nc2ccc(F)c(F)c2)C1 (stereo not drawn) | -4.61% | – |
| O=C(NCCOc1cccnc1)c1ccc(OC2CCN(Cc3ccccn3)CC2)cc1 | -2.29% | – |
| Oc1ccc(-n2nnnc2SCc2c(F)cccc2Cl)cc1 | -5.26% | – |
